Molecules are shown by their SMILES. Where “and” joins values, the source holds several entries; their conditions need not be identical. Equal entries are not always repeated. Inconclusive results are not listed. Calls of active or inactive are those of the source. Unless noted, calls follow the shape of the dose curve; as a rule, active = well fitted curve in the direction sought with a large enough effect; inconclusive = small, poorly fitted or top-dose-only effect, or another doubt; inactive = no such curve, though single readings can be large; an effect the other way counts as inactive or inconclusive.

The target of one assay is Glucagon-like peptide 1 receptor (Homo sapiens) (UniProt P43220). The experiment in a line: qHTS of GLP-1 Receptor Agonists: LOPAC Validation (AID 624148).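 Also: 0% is about no effect; higher luminescence signal means agonism.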 The note with it: GLP-1R agonist cell assay; series mostly up to 46.1 µM. An outline of the steps: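 HEK293 cells stably co-expressing GLP-1R and a cAMP-responsive luciferase reporter, plated 12 hours before compound, then incubated 4-6 hr at 37 deg C. Luminescence read 12 min after detection reagent.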
Sequence of Glucagon-like peptide 1 receptor (Homo sapiens) (P43220 whole entry, looked up): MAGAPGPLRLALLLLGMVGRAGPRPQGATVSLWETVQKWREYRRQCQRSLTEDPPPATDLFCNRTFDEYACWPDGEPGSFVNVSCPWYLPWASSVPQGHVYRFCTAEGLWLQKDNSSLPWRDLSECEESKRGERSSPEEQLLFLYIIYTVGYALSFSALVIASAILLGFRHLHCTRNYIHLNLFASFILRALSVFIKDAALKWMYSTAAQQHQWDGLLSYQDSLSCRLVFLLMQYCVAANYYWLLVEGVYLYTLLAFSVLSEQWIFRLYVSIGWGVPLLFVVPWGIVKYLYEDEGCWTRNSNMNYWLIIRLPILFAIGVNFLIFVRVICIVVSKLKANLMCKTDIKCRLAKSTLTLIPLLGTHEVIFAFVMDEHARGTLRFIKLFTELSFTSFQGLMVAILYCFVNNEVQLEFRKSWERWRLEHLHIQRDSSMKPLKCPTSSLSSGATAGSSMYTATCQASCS
For `CN(C)CCC(c1ccc(Cl)cc1)c1ccccn1` (stereo not given), the outcome was inactive.

Consider `CC1OC1P(=O)(O)O` (stereo not given), for which the call was inactive.

Take `N.N.O=C(O)C1(C(=O)O)CCC1.[Pt]`: the result was inactive.

Regarding `CN1CC(=O)N/C1=N/C(=O)Nc1cccc(Cl)c1`, the compound was classed as inactive.

On to `CC(C)Cc1ccc([C@H](C)C(=O)O)cc1`, for which the outcome was inactive.

System in the next assay: not listed separately
The experiment in a line: qHTS of Nrf2 Activators: LOPAC Validation (AID 624149). Also: 0% is about no effect. The settings on record: Nrf2/ARE reporter cell assay; series mostly up to 46.1 µM. An outline of the steps:
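Luminescence read-out of ARE-luciferase activation: AREc32_Fluc cells treated with compounds for 24 hr at 37 deg C, then lysed with Steady-Glo for 30 min at room temperature before reading.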
In the case of `CN1[C@@H](CC(=O)c2ccccc2)CCC[C@H]1C[C@H](O)c1ccccc1`, the outcome was inactive.

`CN(C)CCC(c1ccc(Cl)cc1)c1ccccn1` (stereo not given): the compound was called inactive.

Take `CC1OC1P(=O)(O)O` (stereo not given): the call was inactive.

`N.N.O=C(O)C1(C(=O)O)CCC1.[Pt]`: the call was inactive.

As for `CN1CC(=O)N/C1=N/C(=O)Nc1cccc(Cl)c1`, the compound was classed as inactive.

Turning to `CC(C)Cc1ccc([C@H](C)C(=O)O)cc1`, the result was inactive.

Regarding `O=C(O)/C=C/C(O)c1ccc(Cl)cc1` (stereo not given), the result was inactive.

System in another assay: not listed separately
The experiment in a line: HTS Assay for Allosteric Antagonists of the Human D2 Dopamine Receptor: Hit Validation in HTRF (AID 624455).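 Also: stable D1 dopamine receptor cell line scored for blocking the D1 response; % is scaled to controls: 0 for no effect and ±100 for the full control effect.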 The settings on record: Cells stably expressing D1 dopamine receptor, inhibition mode; series mostly up to 46.1 µM. An outline of the steps: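 First, antagonism was screened by calcium flux in a force-coupled, inducible Hek293 Trex D2 line challenged with EC80 dopamine. Hits then went into an HTRF assay in cells stably expressing D1, testing inhibition of the D1 response.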
(In general: TR-FRET usually uses a lanthanide donor and a delayed reading to cut background.)
`CN1[C@@H](CC(=O)c2ccccc2)CCC[C@H]1C[C@H](O)c1ccccc1`: the Potency entry was “inactive”.

In the case of `CN(C)CCC(c1ccc(Cl)cc1)c1ccccn1` (stereo not given), the Potency result is “inactive”.

On to `CC1OC1P(=O)(O)O` (stereo not given), for which the Potency entry is “inactive”.

Consider `CN1CC(=O)N/C1=N/C(=O)Nc1cccc(Cl)c1`, for which the Potency result was “inactive”.

`CC(C)Cc1ccc([C@H](C)C(=O)O)cc1`: the Potency result is “inactive”.

For `O=C(O)/C=C/C(O)c1ccc(Cl)cc1` (stereo not given), the Potency result was “inactive”.

System in the next assay: not listed separately
The experiment in a line: qHTS assay for small molecule agonists of the antioxidant response element (ARE) signaling pathway (AID 651741; active = well fitted activation curve with a large enough effect in the signal ratio; the % refers to the signal ratio; also: potency is read from the fitted curve at half-maximal effect; as to activation: % of control where 0% means no effect). The settings on record: HepG2 ARE-bla reporter, beta-lactamase FRET ratio, 16 h; series mostly up to 96 µM. An outline of the steps:
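CellSensor ARE-bla HepG2 cells (2,000/well) carrying ARE-driven beta-lactamase, exposed 16 h at 37 C. LiveBLAzer B/G FRET substrate added for 2 h at room temperature; fluorescence intensity read.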
Background: In qHTS, concentration-response curves come from the screen itself.
On to `CN1[C@@H]2CC[C@H]1CC(OC(=O)C(CO)c1ccccc1)C2` (stereo not given in full), for which the Potency entry is “inactive”.

With `CCCCCCCCCCCCCCCCCC(=O)O`, the Potency result was “inactive”.

As for `NCCO`, the Potency entry is “inactive”.

As to `c1ccc2sc(SSc3nc4ccccc4s3)nc2c1`, the Potency was 26.6 µM (active).

As for `N=C1N=C(N)c2cc3ccccc3cc21`, the Potency was 16.8 µM (active).

With `O=c1cc(-c2ccccc2)oc2ccccc12`, the Potency is 4.61 µM (active) and 5.45 µM (active).

`Nc1cc(-c2ccncc2)c[nH]c1=O`: the Potency result is “inactive”.

Turning to `O=C(O)[C@H](O)[C@@H](O)[C@H](O)[C@H](O)CO`, the Potency entry was “inactive”.

System in a further assay: not listed separately
The experiment in a line: qHTS assay for small molecule activators of the p53 signaling pathway (AID 651743; active = well fitted activation curve with a large enough effect in the signal ratio, not every such curve was filed as active; the % refers to the signal ratio; also: potency is read from the fitted curve at half-maximal effect; as to activation: % of control where 0% means no effect). The note with it: HCT-116 p53RE-bla, beta-lactamase FRET ratio, 16 h; activation: active compounds read high. In a few lines:
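p53RE-bla HCT-116 cells carrying a beta-lactamase reporter under p53 response elements were exposed to compounds for 16 hours at 37 C. Reporter activity read as fluorescence after 2 hours at room temperature with LiveBLAzer B/G FRET substrate.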
For `CCCCCCCCCCCCCCCCCC(=O)O`, the activation is 2.31% (inactive) and -5.31% (inactive) and -1.74% (inactive).

Take `NCCO`: the activation is -4.3% (inactive).

On to `c1ccc2sc(SSc3nc4ccccc4s3)nc2c1`, for which the activation is 1.84% (inactive) and -0.504% (inactive).

As for `CN(C)CCC(c1ccc(Cl)cc1)c1ccccn1` (stereo not given), the activation is -2.38% (inactive).

Take `CCCCCCCCCCCCCCCC(=O)OC(C)C`: the activation is -1.99% (inactive).

As for `CCCOC(=O)c1ccc(O)cc1`, the activation is -1.88% (inactive) and -2.94% (inactive) and -1.35% (inactive).

For the compound `COc1cc(CNC(=O)CCCC/C=C/C(C)C)ccc1O`, the activation was -1.8% (inactive) and -5.67% (inactive).

Take `Nc1ccc([N+](=O)[O-])cc1O`: the activation is -1.9% (inactive) and 0.18% (inactive).

As for `O=C(O)c1cc(O)c(O)c(O)c1`, the activation was -4.32% (inactive).

On to `N=C1N=C(N)c2cc3ccccc3cc21`, for which the Potency was 35.5 µM (active).

Turning to `Nc1cc(-c2ccncc2)c[nH]c1=O`, the activation is -0.79% (inactive).

Take `C=CCCCCCCCCC(=O)O`: the activation is -2.56% (inactive).

On to `O=C1CN(/N=C/c2ccc([N+](=O)[O-])o2)C(=O)N1`, for which the activation is 5.55% (inactive).

System in the next assay: not listed separately
The experiment in a line: qHTS assay for small molecule activators of the nuclear factor-kappa B (NF-kB) signaling pathway (AID 651749; active = well fitted activation curve with a large enough effect in the signal ratio; the % refers to the signal ratio; also: % of control where 0% means no effect). The note with it: NF-kB-bla ME-180 cells, beta-lactamase FRET ratio, 16 h; active compounds read high. In a few lines: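 NF-kB-bla ME-180 cells carrying a beta-lactamase reporter under an NF-kB response element, 2,000 cells/well, exposed to compound for 16 hr at 37C; FRET-based beta-lactamase fluorescence read-out of pathway activation.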
On to `CCCCCCCCCCCCCCCCCC(=O)O`, for which the activation is -1.37% (inactive) and -0.0787% (inactive).

As for `c1ccc2sc(SSc3nc4ccccc4s3)nc2c1`, the activation was 3.06% (inactive) and 1.84% (inactive).

As to `CN(C)CCC(c1ccc(Cl)cc1)c1ccccn1` (stereo not given), the activation was -0.341% (inactive).

As to `CCCCCCCCCCCCCCCC(=O)OC(C)C`, the activation is 0.837% (inactive).

As to `COc1cc(CNC(=O)CCCC/C=C/C(C)C)ccc1O`, the activation was 0.091% (inactive) and 0.703% (inactive).

For the compound `Nc1ccc([N+](=O)[O-])cc1O`, the activation was 0.687% (inactive) and -0.798% (inactive).

Turning to `O=C(O)c1cc(O)c(O)c(O)c1`, the activation was -0.583% (inactive).

In the case of `O=c1cc(-c2ccccc2)oc2ccccc12`, the activation was -0.929% (inactive) and -1.54% (inactive).

For `Nc1cc(-c2ccncc2)c[nH]c1=O`, the activation was -2.44% (inactive).

With `O=C(O)[C@H](O)[C@@H](O)[C@H](O)[C@H](O)CO`, the activation is -5.45% (inactive).

For the compound `C=CCCCCCCCCC(=O)O`, the activation was -1.28% (inactive).

The values are drawn from PubChem BioAssay (NCATS).
